The values below come from PubChem BioAssay (NCATS).

The structures appear in SMILES notation. Values joined by “and” are separate entries in the source; they are usually repeats but may differ in a detail not shown here. Identical values can stand only once. Inconclusive results are not listed. Values without a mark were called inactive. Active and inactive are the calls of the source. Calls come from the whole dose curve.

Bile acid receptor (Homo sapiens), sequence (Q96RI1 whole entry, looked up): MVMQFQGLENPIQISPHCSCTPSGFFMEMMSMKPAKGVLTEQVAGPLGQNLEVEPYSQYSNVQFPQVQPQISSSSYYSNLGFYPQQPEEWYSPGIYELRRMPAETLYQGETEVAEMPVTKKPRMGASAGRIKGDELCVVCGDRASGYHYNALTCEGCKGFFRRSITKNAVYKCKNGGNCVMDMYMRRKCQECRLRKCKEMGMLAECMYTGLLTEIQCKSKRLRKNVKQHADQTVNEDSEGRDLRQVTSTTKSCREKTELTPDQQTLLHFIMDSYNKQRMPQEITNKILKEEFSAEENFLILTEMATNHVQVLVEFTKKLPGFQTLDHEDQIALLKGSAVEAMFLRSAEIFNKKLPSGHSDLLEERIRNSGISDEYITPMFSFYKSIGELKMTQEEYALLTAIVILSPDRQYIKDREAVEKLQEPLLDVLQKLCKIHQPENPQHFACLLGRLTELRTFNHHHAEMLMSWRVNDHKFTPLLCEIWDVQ

The assay addresses Bile acid receptor (Homo sapiens) (UniProt Q96RI1). In words: qHTS assay for small molecule agonists of farnesoid X receptor signaling (AID 588527).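 For activation: series mostly up to about 77 µM; 0% = vehicle basal and 100% = reference agonist.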 Conditions: HEK293T FXR-UAS-bla, beta-lactamase ratio, 16 h; activation: stronger effect = higher value. The text has this:
NIH Chemical Genomics Center [NCGC] U.S. Environmental Protection Agency [EPA] National Institutes of Environmental Health Sciences [NIEHS] National Toxicology Program [NTP] NCGC Assay Overview The farnesoid-X-receptor (FXR), a nuclear hormone receptor is highly expressed in liver, intestine, kidney and adrenal cortex. Natural ligands of FXR are the bile acids (Cholic acid, Chenodeoxy cholic acid etc). It is an important regulator of diverse metabolic pathways, including the bile acid homeostasis, lipid and glucose metabolisms. FXR regulates the expression of target genes by binding either as a monomer or as a heterodimer with RXR (retinoid X receptor). As FXR regulates a large number of target genes involved in bile acid, lipoprotein and glucose metabolisms, it is a potential pharmacological target for bile acid and lipid disorders. Thus screening environmental chemicals on FXR signaling can be used for the studies focused on metabolic syndrome, hepatic and intestinal toxicity etc.
NCGC Assay Protocol Summary Using a beta-lactamase reporter-gene under control of Farnesoid X receptor (FXR) response element, a cell-based assay [GeneBLAzer FXR-UAS-bla assay developed by Invitrogen] was used to measure FXR ligands signaling. GeneBLAzer FXR-UAS-bla HEK293T cells were used with assay medium containing 10% dialyzed FBS. The assay was performed in clear bottom black Greiner 1536-well plates. Chenodeoxycholic acid and Guggulsterone were used in the screen as agonist and antagonist positive controls respectively. Library compounds were measured for their ability to stimulate the reporter gene activity. Compounds were screened in a titration series in 1536-well format. […] Data was normalized relative to Chenodeoxycholic acid control (100 uM, 100%), and DMSO only wells (basal, 0%). Concentration-response titration points for each compound were fitted to the Hill equation yielding concentrations of half-maximal stimulation (EC50) and maximal response (efficacy) values. qHTS protocol for FXR beta-lactamase assay in agonist mode [Step] [Parameter] [Value] [Description] 1. Reagent; 6 uL; 5000 cells/well 2. Incubation; 37 C for 5-7 hrs 3. Compounds; 23 nL; 0.59 nM to 92 uM 4. Controls (Chenodeoxycholic acid); 23 nL, - One column with dose response, start 200 uM, 1:2 dilutions in duplicates - Final concentrations of 100 uM and 60 uM in two columns 5. Incubation; 37 C for 16 hrs 6. Detection reagent; 1 uL of CCF4-dye 7. Incubation; RT for 2 hrs 8. Detection; Fluorescence; Envision plate reader
Background: Quantitative high-throughput screening tests each substance at several concentrations.
For the molecule `CCCCCCCCCCCCCc1ccccc1`, the activation was -1.99%.

`NC(=O)c1ccccc1`: the activation is 0.288%.

Regarding `COCCOCCOCCOC`, the activation was 4.16%.

Regarding `CC(C=CC1=C(C)CCCC1(C)C)=CC=CC(C)=CC(=O)Nc1ccc(O)cc1`, the activation was 2.75%.

`CCCC/C=C\CCCCCCCCCC=O`: the activation is -2.92%.

As to `CCCCCCC(=O)O`, the activation is -0.812%.

For `CCCCCCCCCCCCCCCCCC(N)=O`, the activation is 1.8%.

For `c1ccc2c(c1)ccc1ccccc12`, the activation is -5.28% and 1.03%.

In the case of `CC(=O)c1ccccn1`, the activation is -4.62%.

As for `O=C(O)c1cc(O)c2ccccc2c1O`, the activation was 1.64%.

With `O=C(Nc1ccccc1)c1cc([N+](=O)[O-])ccc1Cl`, the activation is -1.48%.

`c1ccc(Nc2ccc3ccccc3c2)cc1`: the activation was 5.18% and -0.414%.

`CCCCCC1CCC(=O)O1` (stereo not given): the activation is 0.301%.

`C[C@@H]1Cc2c(Cl)cc(C(=O)N[C@@H](Cc3ccccc3)C(=O)O)c(O)c2C(=O)O1`: the Potency was 44.7 µM (active).

As for `NCCO/C=C/[C@H](N)C(=O)O`, the activation is 4.46%.

`O=c1c(O)c(-c2ccc(O)cc2O)oc2cc(O)cc(O)c12`: the activation was -2.26%.

For the molecule `Cc1cc(O)c2c(c1)C(=O)c1cccc(O)c1C2=O`, the activation was -2.98%.

As to `CC(=O)C(C)=O`, the activation was 0.539%.

For the molecule `COC(=O)CCCC(=O)OC`, the activation was -3.54%.

Take `Cc1cccc(O)c1C`: the activation is -0.773%.

Turning to `CCCCOP(=O)(O)OCCCC`, the activation was 1.99%.

As for `CCC(=O)OCCc1ccccc1`, the activation was 0.429%.

In the case of `C=CC(C)(O)CCC=C(C)C` (stereo not given), the activation was -2.97% and 2.71%.

As for `CCCc1c(-c2ccc(O)cc2)nn(-c2ccc(O)cc2)c1-c1ccc(O)cc1`, the activation was 1.37%.

Take `O=C1c2cccc(O)c2C(=O)c2c(O)cc(CO)cc21`: the activation is 4.08%.

On to `CCCCC(CC)CO` (stereo not given), for which the activation was -0.465%.

In the case of `OCCO`, the activation was 1.31%.

`O=C(/C=C/C=C/c1ccc2c(c1)OCO2)N1CCCCC1`: the activation was 4.73%.

With `CCOC(=O)c1ccccc1N`, the activation was -0.579%.

For the molecule `Cc1ccc2cc3c(ccc4ccccc43)c3c2c1CC3`, the activation was 2.18%.

Turning to `Nc1nc(N)c2nc(CNc3ccc(C(=O)NC(CCC(=O)O)C(=O)O)cc3)cnc2n1` (stereo not given), the activation was 1.76%.

`O=Cc1ccccc1`: the activation is -1.64%.

In the case of `COC(=O)c1ccccc1C(=O)OC`, the activation was -0.299% and -2.92%.

As for `O=c1c(-c2ccc(O)cc2)coc2cc(O)ccc12`, the activation is 2% and 3.27%.

For the molecule `CCOP(=S)(OCC)SCSCC`, the activation was 1.79%.

As to `N[C@@H](Cc1ccc(O)c(O)c1)C(=O)O`, the activation is 1.53%.

As for `CS(C)=O`, the activation is -2.1%.

On to `Oc1c(Cl)c(Cl)c(Cl)c(Cl)c1Cl`, for which the activation was 0.631% and 4.93%.

As for `C/C=C/C=C/CCCCCCCO`, the activation was -0.999%.

Consider `CCCc1c(OCCCOc2ccc(OCC(=O)O)cc2)ccc(C(C)=O)c1O`, for which the activation is 3%.
